Data taken from PubChem BioAssay (NCATS).
Inconclusive results are not listed. A call without a number means that no potency is given here. Active and inactive are the calls of the source. Calls come from the whole dose curve; as a rule, active = well fitted cell-killing curve with a large enough effect; inconclusive = small, poorly fitted or top-dose-only effect, or effect the other way; inactive = flat fitted curve, though single readings scatter.

Test: qHTS of pediatric cancer cell lines to identify multiple opportunities for drug repurposing: Confirmatory screen for control Hh wild type fibroblast cells (AID 1347121); note: nearly all actives have a fitted effect of over 70% in size
Conditions: viability qHTS; series mostly up to 45.9 µM
Outline: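 Viability after 48 h compound treatment at 37C, 500-1,000 cells/well, read as ATP luminescence with CellTiter-Glo. Primary screens used 11-point (MIPE, 0.78 nM-46 µM) or 8-point (NPC, 0.59 nM-46 µM) final concentrations; follow-up screens used 11-point dilutions.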
Potency is the fitted concentration of half-maximal effect.

Structure (SMILES)	Potency
Cc1nn(Cc2ccccc2Cl)c(C)c1CN(C)CC(O)COc1ccc(Cl)cc1 (centres undefined)	inactive
Cc1cccc(-c2[nH]c(C(C)(C)C)nc2-c2ccc3c(c2)OCO3)n1	8.27 µM (active)
Cc1cc(CS(=O)(=O)c2ccccc2)cc(OCc2ccc(CN3CCC[C@H]3CO)cc2)c1	inactive
CC(C)C[C@H](NC(=O)c1cc2ccccc2s1)C(=O)N1CCN(C(=O)[C@H](CO)NS(=O)(=O)c2ccc(Cl)cc2Cl)CC1	inactive
CCN(CCO)CCCOc1ccc2c(Nc3cc(CC(=O)Nc4cccc(F)c4)[nH]n3)ncnc2c1	inactive
CC(=O)N1CCN(c2ccc(OCc3nn(C)c(C)c3-c3cccc4c(CCCOc5cc(C)c(Cl)c(C)c5)c(C(=O)O)n(Cc5cccnc5)c34)cc2)CC1	inactive
CN(C(Cc1ccc(OS(=O)(=O)c2cccc3cnccc23)cc1)C(=O)N1CCN(c2ccccc2)CC1)S(=O)(=O)c1cccc2cnccc12 (centres undefined)	inactive
COc1cc2nccc(Oc3ccc(NC(=O)Nc4cc(C)on4)c(Cl)c3)c2cc1OC	inactive
COc1cc2c(cc1Cc1cccc(Cl)c1F)c(=O)c(C(=O)O)cn2[C@H](CO)C(C)C	inactive
COC1CCC(C(=O)c2ccc3nc4c(cc3c2)CCCO4)CC1 (centres undefined)	inactive
O=C1NC(=O)C(c2cnc3ccccn23)=C1c1cn2c3c(cccc13)CN(C(=O)N1CCOCC1)CC2	inactive
Cc1ccccc1-n1c(Cn2nc(-c3cccc(O)c3)c3c(N)ncnc32)nc2cccc(C)c2c1=O	inactive
O=C(c1ccc(F)c(F)c1Nc1ccc(I)cc1F)N1CC(O)([C@H]2CCCCN2)C1	inactive
CCC(=O)N1CCN(c2ccc(-n3c(=O)ccc4cnc5ccc(-c6cnc7ccccc7c6)cc5c43)cc2C(F)(F)F)CC1	inactive
COc1cc2c(cc1OC)[C@@H]1Cc3ccc(OC)c(OC)c3CN1CC2	inactive
CC1=C[C@@H]2[C@@H]([C@@H](O)C[C@@]3(C)[C@H]2C[C@@H](C)[C@]3(O)C(=O)CO)[C@@]2(C)Cc3cnn(-c4ccccc4)c3C=C12	inactive
CCC[C@H](Nc1nc(-c2ccc(NC(=O)NCC)c(OC)c2)ncc1C)c1cccnc1	inactive
CC[C@H](NC(=O)[C@H](C)NC)C(=O)N1C[C@@H](O)C[C@H]1Cc1c(-c2[nH]c3cc(F)ccc3c2C[C@H]2C[C@H](O)CN2C(=O)[C@H](CC)NC(=O)[C@H](C)NC)[nH]c2cc(F)ccc12	inactive
Cc1csc(-c2nnc(Nc3ccc(Oc4ncccc4-c4ccnc(N)n4)cc3)c3ccccc23)c1	inactive
